PLC-gamma1 inh: blocks human PLC-gamma1 enzyme activity | purified PLC-gamma1, fluorogenic substrate, fluorescence | inhibition, % at 12.2 µM | P19174 | actives 0.84% (n = 370,000) | AID 720700; in the data active = inhibition above about 9.5%
PLC-beta3 inh: blocks human PLC-beta3 enzyme activity; Purified PLC-beta3, fluorogenic substrate, fluorescence; inhibition, % at 12.2 µM; actives 0.18% (n = 370,000); AID 720704; in the data active = inhibition above about 11%
Rce1 inhib: inhibitors of yeast Ras-converting enzyme; Q03530; yeast membranes, quenched prenylated peptide cleavage fluorescence; AID 2563; actives 0.27% (n = 290,000); calls only;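 active = fall in fluorescence gain of 50% or more versus controls, with final raw signal at or below 3038400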
NPR1 activator: GC-A (human) enzyme activation. P16066. HEK293 GC-A cells, cGMP TR-FRET, EC30 ANP; 0% at EC30 ANP, 100% saturating ANP. activation, % at 10 µM. actives 0.14% (n = 370,000); in the data active = activation above about 40%
NPR2 activator: GC-B (human) receptor activation | HEK293-GC-B cells, CNP EC30, cGMP TR-FRET; 0% at EC30 CNP, 100% saturating CNP | activation, % at 10 µM | P20594 | AID 1920062 | actives 0.11% (n = 370,000);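 active = activation at 10 µM reaching about 35% in either raw or pattern-adjusted values, limit read from the data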
Target sequence (P20594 whole entry, looked up): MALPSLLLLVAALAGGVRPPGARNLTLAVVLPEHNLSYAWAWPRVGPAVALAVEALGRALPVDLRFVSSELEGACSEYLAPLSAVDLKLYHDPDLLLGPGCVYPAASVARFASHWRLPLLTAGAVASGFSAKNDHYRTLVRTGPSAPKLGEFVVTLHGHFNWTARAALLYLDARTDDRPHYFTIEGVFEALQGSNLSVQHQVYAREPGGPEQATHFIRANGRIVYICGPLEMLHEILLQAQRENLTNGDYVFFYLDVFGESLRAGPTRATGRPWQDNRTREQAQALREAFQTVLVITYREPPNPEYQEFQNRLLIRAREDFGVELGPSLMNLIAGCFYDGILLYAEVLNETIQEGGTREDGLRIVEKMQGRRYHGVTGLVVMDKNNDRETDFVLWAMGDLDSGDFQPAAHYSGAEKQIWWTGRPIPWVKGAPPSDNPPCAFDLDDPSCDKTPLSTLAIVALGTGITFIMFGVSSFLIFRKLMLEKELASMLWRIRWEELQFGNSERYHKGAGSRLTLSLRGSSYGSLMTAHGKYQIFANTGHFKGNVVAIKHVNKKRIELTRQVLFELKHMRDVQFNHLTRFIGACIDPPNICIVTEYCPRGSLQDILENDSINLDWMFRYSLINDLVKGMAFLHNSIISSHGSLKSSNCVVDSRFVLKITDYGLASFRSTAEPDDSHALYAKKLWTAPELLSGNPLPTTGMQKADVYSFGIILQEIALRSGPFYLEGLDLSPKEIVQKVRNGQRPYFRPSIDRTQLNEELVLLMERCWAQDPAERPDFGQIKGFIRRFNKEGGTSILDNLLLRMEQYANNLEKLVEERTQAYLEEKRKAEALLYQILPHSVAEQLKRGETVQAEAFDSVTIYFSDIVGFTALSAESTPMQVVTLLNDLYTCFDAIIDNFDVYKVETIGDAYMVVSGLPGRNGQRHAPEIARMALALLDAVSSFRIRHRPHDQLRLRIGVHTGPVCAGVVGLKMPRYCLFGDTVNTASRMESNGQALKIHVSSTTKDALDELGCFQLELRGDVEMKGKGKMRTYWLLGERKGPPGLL
M18AAP inhibitor: PfM18AAP enzyme inhibition. recombinant PfM18AAP, H-Glu-NHMec fluorogenic cleavage. inhibition, % at 7.35 µM. actives 1.2% (n = 290,000). AID 1822;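 active = inhibition above the campaign mean inhibition over all tested compounds plus 3 SD, cut at about 28% in these data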
A number is an active result; n = inactive; x = not tested or not shown; + = active, no number; ! = not active in a repeat. Only some compounds are listed: those with a hit (about 2.2% of all), similar ones and a draw of the others.

SMILES	PLC-gamma1 inh	PLC-beta3 inh	Rce1 inhib	NPR1 activator	NPR2 activator	M18AAP inhibitor
Cn1c(=O)c2c(nc(N3CCCCC3)n2CCSc2nc3ccccc3o2)n(C)c1=O	x	x	x	x	x	n
CCC(C)(C)c1ccc(OCCCC[n+]2cccc(C)c2C)c(C(C)(C)CC)c1	n	n	+	n	n	n
CCOC(=O)[C@@]12CCC3=C1N(CCC3)C(=O)[C@H](CC(=O)NCc1ccccc1)C2	n	n	x	n	n	x
O=c1c(-c2ccccc2)c(O)c2ccccc2n1-c1ccccc1	n	n	+	n	n	n
C=CCN1[C@@H](C)COc2cccc(F)c2S1(=O)=O	n	n	x	n	n	x
CCOC(=O)c1cc2c(=O)[nH]ccc2nc1C	n	n	+	n	n	n
COc1cc(/C=C/C(=O)/C=C(O)/C=C/c2ccc(O)c(OC)c2)ccc1O	n	n	x	n	n	x
C[C@@H]1CCC(=O)N(C[C@@H](C)CSc2ccccc2)CC1	10.9	n	n	n	n	n
Cc1c(NC(=O)CN2CC(C)OC(C)C2)c(=O)n(-c2ccccc2)n1C (stereo not given)	14.3!	n	x	n	n	n
COc1ccc(Cl)cc1C(=O)Nc1ccc2c(c1)OCO2	n	n	+	n	n	n
N#Cc1c(SCC(=O)Nc2nccs2)sc2c(O)cc(=O)[nH]c12	n	n	x	n	n	29
COc1ccc(OC)c(-c2oc3ccccc3c(=O)c2O)c1	n	n	n	n	n	n
O=C(Nc1ccccc1[N+](=O)[O-])NC1CCCCN(Cc2ccc(Cl)cc2)C1=O (stereo not given)	n	n	x	n	n	x
O=C(Nc1cccc2ccccc12)c1ccc(OC(=S)N2CCOCC2)cc1	n	n	+	n	n	n
COc1ccc2nc(NNC(=O)COc3ccccc3)sc2c1	n	n	n	n	n	38.3
CC(=O)N1CCc2cc(S(=O)(=O)NCCC(=O)N(C)C3CCCCC3)ccc21	n	n	x	n	n	x
CC1C/C(=N/N=C2/NC(=O)CS2)CC(C)(C)C1 (stereo not given)	n	n	n	n	n	n
COC(=O)C1CN(Cc2ccccc2)CCS(=O)(=O)N1Cc1ccccc1 (stereo not given)	n	n	x	n	n	x
O=C(COc1ccccc1)NNc1nc2ccccc2s1	n	n	n	n	n	n
CCOc1ccc2[nH]c(=O)c(CN(CCN3CCOCC3)Cc3nnnn3C(C)(C)CC)cc2c1	n	n	+	n	n	n
O=C(NCc1ccco1)c1ccc(COc2cc(Cl)ccc2Cl)cc1	n	n	n	41	n	n
CCN(CC)CCCNc1cc(C)nc2cc(-c3cccs3)nn12	n	n	+	n	n	n
Cc1cc(C)cc(N2CC(O)=C(c3nc4ccccc4c(=O)[nH]3)C2=N)c1	n	n	+	n	n	n
CCc1nnc(N/N=C/c2cccs2)n1N	n	n	n	n	n	52.8
O=C(Cn1cncn1)NCc1ccccc1Br	n	n	n	n	n	n
SMILES	PLC-gamma1 inh	PLC-beta3 inh	Rce1 inhib	NPR1 activator	NPR2 activator	M18AAP inhibitor
CC(=O)Nc1ccc(C(=O)OCC(=O)NCc2cccs2)cc1	n	n	x	n	68	x
CC(C)CNC(=O)COc1cccc(C(=O)NCc2ccccc2)c1	n	n	+	n	n	n
COc1cccc(OC)c1OCCCCN1CCCC1	n	n	n	n	n	n
CCOC(=O)CNCCC(=O)c1ccc(Br)cc1	n	n	n	48.9	n	n
Cc1ccc(-c2nnn(CCC(=O)N3CCCCC3C)n2)cc1 (stereo not given)	13	n	n	n	n	n
COC(=O)c1ccc2nc(-c3ccco3)c(Cc3cccc(F)c3)n2c1	n	n	x	n	41.7	x
C=C(C)Cn1c(SCC(=O)N/N=C(\C)c2ccc(Br)cc2)nnc1-c1ccc(Br)cc1	n	n	x	n	n	x
CC(=O)/C(=N\Nc1ccccc1)Sc1cccc2cccnc12	n	n	n	n	n	31
C=CCN1C(C(=O)OC)CN(Cc2cn(Cc3ccc(C)cc3)nn2)CCS1(=O)=O (stereo not given)	n	n	x	n	n	x
CCN(CC)C(=O)CC[C@H]1CC[C@]2(CCCN(Cc3ccc(N(C)C)cc3)C2)O1	n	n	x	n	n	x
CCOC(=O)C1(N(CC)CC)Sc2cc(C)ccc2NC1=O (stereo not given)	n	n	n	n	n	n
COC(=O)[C@]12C[C@H](CC(=O)NCC34CC5CC(CC(C5)C3)C4)C(=O)N(Cc3ccc(Cl)cc3Cl)C1=C[C@H](C(C)C)O[C@@H]2C1CC1	n	n	x	n	n	x
O=C1NC(=S)S/C1=C/c1ccc(OC(=O)c2ccco2)cc1	n	n	n	n	n	n
O=C1C=C(c2ccc(F)cc2OCc2ccccc2)C[C@@H](c2ccc3c(c2)OCO3)C1	n	n	x	n	39.4	x
CCCc1cc(C(=O)Nc2sc(C)c(CC)c2C#N)no1	n	n	n	n	n	n
O=C(CSc1nnc(-c2ccccn2)n1-c1ccc(Cl)cc1)Nc1ccc2c(c1)OCCO2	n	n	x	n	n	x
CCOC(=O)C1=C(CS(=O)(=O)c2ccc(C)cc2)NC(=O)NC1c1cc(OC)c(O)c(OC)c1 (stereo not given)	n	n	n	n	n	n
COC(=O)[C@]12C[C@H](CC(=O)N3CCSCC3)C(=O)N(CCc3ccc(OC)c(OC)c3)C1=C[C@H](C1CCCC1)O[C@@H]2C	n	n	x	n	n	x
COc1ccc(C(=O)CSc2nnc(-c3ccc(C(C)(C)C)cc3)n2C)cc1	n	n	x	n	n	x
CCOc1ccccc1NC(=S)N1CCN(c2ccc(OC)cc2)CC1	n	n	n	n	n	n
COC(=O)c1ccc2nc(-c3ccco3)c(Cc3ccc(C)cc3)n2c1	n	n	x	44.0	51.8	x
Cc1cccc(Cn2cc(CN3CC(N(C)CCOC(=O)c4cc(C)cc(C)c4)CS3(=O)=O)nn2)c1 (stereo not given)	n	n	x	n	n	x
O=[N+]([O-])c1cc(S(=O)(=O)Nc2ccccc2)ccc1N1CCN(c2ccc(O)cc2)CC1	n	n	n	n	n	30
Cc1ccccc1OC(C)C(=O)N1CCC(Cc2ccccc2)CC1 (stereo not given)	n	n	+	n	n	n
O=C(CCc1ccccc1)N[C@H]1[C@H](OC(=O)c2ccco2)CCC[C@@]12C(=O)N(Cc1ccccc1)c1ccccc12	n	n	x	n	n	x
CC(CCc1ccccc1)NCC(O)c1ccc(O)c(C(N)=O)c1 (stereo not given)	n	n	+	n	n	n

From PubChem BioAssay
